Several values for one entry are separate records, joined by “and”; a condition that tells them apart may be missing. Equal entries are not always repeated. Inconclusive results are not listed. Where a structure was tested more than once in an assay, its records may differ in their call. Activity calls are given as the source filed them. Unless noted, calls follow the shape of the dose curve; as a rule, active = well fitted curve in the direction sought with a large enough effect in the repeat runs; inconclusive = weak or mixed curves; inactive = no such curve, though single readings can be large; an effect the other way counts as inactive or inconclusive.
Tests used:
[1] = qHTS assay to identify small molecule antagonists of the thyroid receptor (TR) signaling pathway - cell viability counter screen (AID 743064); also: nearly all actives have a fitted effect of over 50% in size; also: potency is read from the fitted curve at half-maximal effect
In short: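 In rat pituitary GH3.TRE-Luc reporter cells co-exposed to compound and 1 nM T3 for 23.5 h, cytotoxicity was assessed with CellTiter-Fluor in the same wells, read by fluorescence.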

[2] = qHTS assay to identify small molecule antagonists of the thyroid receptor (TR) signaling pathway (AID 743065); also: nearly all actives have a fitted effect of over 55% in size; also: potency is read from the fitted curve at half-maximal effect
In short: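 Antagonism measured as loss of luciferase signal in GH3 cells stably carrying a TRE-luciferase reporter, co-treated with compound and T3 (1 nM final) for 23.5 h at 37 C. Viability was read in the same well by CellTiter-Fluor.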

[3] = test system: thyroid hormone receptor (rat, GH3 cells); experiment: qHTS assay to identify small molecule agonists of the thyroid receptor (TR) signaling pathway (AID 743066; calls by dose curve)
[4] = qHTS assay to identify small molecule antagonists of the estrogen receptor alpha (ER-alpha) signaling pathway - cell viability counter screen (AID 743074; calls by dose curve;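 also: HEK293 cells carrying ER-alpha-UAS-bla reporter stimulated with 17beta-estradiol; nearly all actives have a fitted effect of over 45% in size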; also: potency is read from the fitted curve at half-maximal effect)
[5] = qHTS assay to identify small molecule antagonists of the estrogen receptor alpha (ER-alpha) signaling pathway using the BG1 cell line - cell viability counter screen (AID 743081);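 also: compound given together with 17beta-estradiol as the ER stimulus; nearly all actives have a fitted effect of over 45% in size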
[6] = qHTS assay to identify small molecule that activate the aryl hydrocarbon receptor (AhR) signaling pathway - cell viability counter screen (AID 743086); also: nearly all actives have a fitted effect of over 45% in size; also: potency is read from the fitted curve at half-maximal effect
In short: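 Cytotoxicity counter screen: CellTiter-Fluor signal (30 min, 37 C) in 4000 HepG2 cells/well carrying the DRE-luciferase reporter, following 24 h compound exposure at 37 C.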

[7] = qHTS assay to identify small molecule antagonists of the peroxisome proliferator-activated receptor gamma (PPARg) signaling pathway - cell viability counter screen (AID 743194); also: nearly all actives have a fitted effect of over 55% in size; also: potency is read from the fitted curve at half-maximal effect
In short: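 Viability was measured as CellTiter-Glo luminescence in GeneBLAzer PPARg UAS-bla HEK293H cells. These cells had been exposed 17 h at 37 C to compounds together with rosiglitazone at 50 nM final, with the beta-lactamase readout taken in the same wells.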

[8] = qHTS assay for small molecule agonists of the antioxidant response element (ARE) signaling pathway (AID 743202; active = well fitted activation curve with a large enough effect in the signal ratio in the repeat runs, not every such curve was filed as active; the % refers to the signal ratio; also: potency is read from the fitted curve at half-maximal effect)
In short: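 After 16 hours of compound treatment at 37 C, HepG2 cells with a stably integrated ARE-driven beta-lactamase reporter were loaded 2 hours at room temperature with LiveBLAzer B/G FRET substrate and fluorescence intensity measured.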

[9] = qHTS assay for small molecule agonists of the antioxidant response element (ARE) signaling pathway - cell viability counter screen (AID 743203; calls by dose curve; also: nearly all actives have a fitted effect of over 55% in size; also: potency is read from the fitted curve at half-maximal effect)
In short: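 Viability counter screen: CellTiter-Glo luminescence, read after 30 min at room temperature, in ARE-bla HepG2 wells. Compound exposure lasted 16 h at 37C/5% CO2, following a 5 h pre-incubation of the cells after plating.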

[10] = qHTS assay for small molecule activators of the heat shock response signaling pathway - cell viability counter screen (AID 743209); also: nearly all actives have a fitted effect of over 50% in size; also: potency is read from the fitted curve at half-maximal effect
In short: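 Cytotoxicity counter screen run in the same wells as the heat-shock bla reporter assay: HeLa HSE-bla cells, 5 h compound exposure at 37 C, viability read by CellTiter-Glo luminescence.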

[11] = qHTS assay for small molecule activators of the heat shock response signaling pathway (AID 743210; active = well fitted activation curve with a large enough effect in the signal ratio in the repeat runs, with a control signal flat, not every such curve was filed as active; the % refers to the signal ratio; also: potency is read from the fitted curve at half-maximal effect)
In short: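 Compound exposure lasted 5 h at 37 C in HeLa cells carrying a heat-shock-element-driven beta-lactamase reporter. Read-out: fluorescence intensity after 2.5 h room-temperature loading with LiveBLAzer B/G FRET substrate.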

[12] = target: Estrogen receptor (Homo sapiens) (UniProt P03372); experiment: qHTS assay to identify small molecule agonists of the estrogen receptor alpha (ER-alpha) signaling pathway using the BG1 cell line (AID 743079); settings: BG1Luc4E2 cells, ERE-luciferase agonist, 22 h; activation: at 70.3 µM (top of the series); also: nearly all actives have a fitted effect of over 20% in size; also: potency is read from the fitted curve at half-maximal effect
Aromatase (Homo sapiens) = Aromatase (Homo sapiens) (UniProt P11511); experiment: qHTS assay to identify aromatase inhibitors (AID 743083); also: nearly all actives have a fitted effect of over 55% in size; also: potency is read from the fitted curve at half-maximal effect
[13] = qHTS assay to identify aromatase inhibitors - cell viability counter screen (AID 743084); also: potency is read from the fitted curve at half-maximal effect
[14] = target: Aryl hydrocarbon receptor (Homo sapiens) (UniProt P35869); experiment: qHTS assay to identify small molecule that activate the aryl hydrocarbon receptor (AhR) signaling pathway (AID 743085); also: nearly all actives have a fitted effect of over 15% in size; also: potency is read from the fitted curve at half-maximal effect;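 as to activation: HG2L7.5c1 human HepG2 liver cells with stably integrated DRE-driven firefly reporter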
In short: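 AhR agonist activity is inferred from enhanced light output of a DRE-controlled firefly luciferase reporter in HepG2 cells, measured with ONE-Glo following 24 h treatment at 37C.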

[15] = target: Peroxisome proliferator-activated receptor gamma (Homo sapiens) (UniProt P37231); experiment: qHTS assay to identify small molecule agonists of the peroxisome proliferator-activated receptor gamma (PPARg) signaling pathway (AID 743094; active = well fitted activation curve with a large enough effect in the signal ratio in the repeat runs, not every such curve was filed as active; the % refers to the signal ratio; also: potency is read from the fitted curve at half-maximal effect)
In short: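 Agonist activity was taken from a beta-lactamase reporter (FRET substrate, 1 h at room temperature) in HEK293H cells carrying a PPARg UAS-bla construct. Compounds in DMSO were incubated 17 h at 37C after a 5 h cell pre-incubation.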

[16] = target: Estrogen receptor (Homo sapiens) (UniProt P03372); experiment: qHTS assay to identify small molecule agonists of the estrogen receptor alpha (ER-alpha) signaling pathway (AID 743075; calls by dose curve;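 also: HEK293 GripTite cells with ER-alpha and UAS-driven beta-lactamase reporter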)
[17] = target: Peroxisome proliferator-activated receptor gamma (Homo sapiens) (UniProt P37231); experiment: qHTS assay to identify small molecule antagonists of the peroxisome proliferator-activated receptor gamma (PPARg) signaling pathway (AID 743191; calls by dose curve; also: nearly all actives have a fitted effect of over 30% in size; also: potency is read from the fitted curve at half-maximal effect)
In short: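 Beta-lactamase reporter under UAS control in HEK293H PPARg-bla cells; compound treatment 17 h at 37C. Read-out: fluorescence intensity after 1 h room-temperature incubation with LiveBLAzer B/G FRET substrate.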

[18] = qHTS assay to identify small molecule antagonists of the estrogen receptor alpha (ER-alpha) signaling pathway using the BG1 cell line (AID 743080; calls by dose curve;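 also: BG1 cells stimulated with 17beta-estradiol alongside compound; nearly all actives have a fitted effect of over 25% in size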; also: potency is read from the fitted curve at half-maximal effect)
In short: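 Luminescence from a 4×ERE-luciferase reporter in BG1-Luc-4E2 cells served as read-out. Cells, pre-cultured 5 days in stripped-serum phenol-red-free medium, were exposed to compound with 17beta-estradiol co-stimulation for 21.5 h at 37 C.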

Measured: Potency

Aromatase (Homo sapiens), sequence (P11511 whole entry, looked up): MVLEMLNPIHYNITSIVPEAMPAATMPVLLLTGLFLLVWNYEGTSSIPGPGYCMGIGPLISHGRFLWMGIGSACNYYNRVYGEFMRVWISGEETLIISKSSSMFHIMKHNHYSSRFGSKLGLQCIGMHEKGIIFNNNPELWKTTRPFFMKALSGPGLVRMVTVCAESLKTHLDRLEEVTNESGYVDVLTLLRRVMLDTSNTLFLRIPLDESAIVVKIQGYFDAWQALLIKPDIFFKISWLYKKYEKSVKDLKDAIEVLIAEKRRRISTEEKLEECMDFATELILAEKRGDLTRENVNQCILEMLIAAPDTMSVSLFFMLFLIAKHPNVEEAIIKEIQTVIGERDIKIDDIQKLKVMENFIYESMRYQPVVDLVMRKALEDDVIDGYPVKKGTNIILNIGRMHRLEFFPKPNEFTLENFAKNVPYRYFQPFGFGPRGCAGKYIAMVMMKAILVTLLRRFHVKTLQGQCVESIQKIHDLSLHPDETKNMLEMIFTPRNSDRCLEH
Peroxisome proliferator-activated receptor gamma (Homo sapiens), sequence (P37231 whole entry, looked up): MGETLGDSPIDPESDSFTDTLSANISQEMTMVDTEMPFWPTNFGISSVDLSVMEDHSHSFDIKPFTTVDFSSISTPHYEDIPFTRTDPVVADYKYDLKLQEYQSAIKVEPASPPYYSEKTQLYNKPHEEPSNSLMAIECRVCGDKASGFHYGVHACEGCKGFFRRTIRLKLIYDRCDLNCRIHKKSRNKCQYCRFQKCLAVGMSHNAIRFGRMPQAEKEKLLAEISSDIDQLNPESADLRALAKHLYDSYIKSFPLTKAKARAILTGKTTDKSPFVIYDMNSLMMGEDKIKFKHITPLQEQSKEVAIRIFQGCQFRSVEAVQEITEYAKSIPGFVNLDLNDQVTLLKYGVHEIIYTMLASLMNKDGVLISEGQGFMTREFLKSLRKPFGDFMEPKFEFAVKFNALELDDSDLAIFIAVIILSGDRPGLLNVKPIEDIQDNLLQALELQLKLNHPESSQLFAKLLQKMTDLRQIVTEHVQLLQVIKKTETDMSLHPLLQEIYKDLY
Aryl hydrocarbon receptor (Homo sapiens), sequence (P35869 whole entry, looked up): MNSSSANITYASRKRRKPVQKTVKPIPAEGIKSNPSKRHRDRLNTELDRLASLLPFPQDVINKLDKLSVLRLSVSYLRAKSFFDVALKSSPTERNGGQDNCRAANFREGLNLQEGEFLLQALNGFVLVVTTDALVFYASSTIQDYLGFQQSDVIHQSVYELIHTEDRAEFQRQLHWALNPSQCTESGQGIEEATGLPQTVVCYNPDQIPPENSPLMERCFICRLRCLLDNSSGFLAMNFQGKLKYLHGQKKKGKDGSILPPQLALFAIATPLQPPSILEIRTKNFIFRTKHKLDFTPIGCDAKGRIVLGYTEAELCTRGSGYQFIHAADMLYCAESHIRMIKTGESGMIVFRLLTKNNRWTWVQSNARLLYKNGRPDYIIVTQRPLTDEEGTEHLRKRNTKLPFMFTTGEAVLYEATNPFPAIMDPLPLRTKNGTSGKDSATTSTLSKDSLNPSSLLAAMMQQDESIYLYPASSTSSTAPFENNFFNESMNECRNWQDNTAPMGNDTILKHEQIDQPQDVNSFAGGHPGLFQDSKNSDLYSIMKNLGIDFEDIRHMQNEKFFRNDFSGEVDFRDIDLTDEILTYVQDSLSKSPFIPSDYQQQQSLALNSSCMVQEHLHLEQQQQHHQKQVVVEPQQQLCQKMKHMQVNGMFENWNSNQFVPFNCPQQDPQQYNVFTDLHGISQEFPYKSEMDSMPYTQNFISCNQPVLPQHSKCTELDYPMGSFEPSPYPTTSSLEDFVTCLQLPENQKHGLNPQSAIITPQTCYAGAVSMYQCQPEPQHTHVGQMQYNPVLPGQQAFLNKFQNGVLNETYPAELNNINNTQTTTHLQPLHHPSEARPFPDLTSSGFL
Estrogen receptor (Homo sapiens), sequence (P03372 whole entry, looked up): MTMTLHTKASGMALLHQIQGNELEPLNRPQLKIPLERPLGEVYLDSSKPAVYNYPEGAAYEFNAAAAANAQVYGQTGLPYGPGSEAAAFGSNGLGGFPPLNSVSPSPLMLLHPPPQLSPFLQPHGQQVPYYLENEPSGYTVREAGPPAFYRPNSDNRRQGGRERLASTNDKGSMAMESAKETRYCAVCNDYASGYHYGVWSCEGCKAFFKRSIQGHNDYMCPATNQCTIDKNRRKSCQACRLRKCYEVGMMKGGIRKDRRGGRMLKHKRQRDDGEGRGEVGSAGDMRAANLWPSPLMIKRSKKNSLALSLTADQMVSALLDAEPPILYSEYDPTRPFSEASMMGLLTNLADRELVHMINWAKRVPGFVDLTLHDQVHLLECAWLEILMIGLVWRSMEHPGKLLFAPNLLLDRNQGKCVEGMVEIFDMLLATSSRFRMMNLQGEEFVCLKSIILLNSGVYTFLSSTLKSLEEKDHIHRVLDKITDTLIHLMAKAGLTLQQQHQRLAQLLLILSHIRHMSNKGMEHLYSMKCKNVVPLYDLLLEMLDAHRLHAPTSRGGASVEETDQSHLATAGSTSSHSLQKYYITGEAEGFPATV

NNC(=O)CP(=O)(c1ccccc1)c1ccccc1
not listed: [12] | Aromatase (Homo sapiens) | [13] | [14] | [15] | [16] | [17] | [18]
inactive: all other assays above

CC1(C)O[C@@H]2C[C@H]3[C@@H]4C[C@H](F)C5=CC(=O)C=C[C@]5(C)[C@H]4[C@@H](O)C[C@]3(C)[C@]2(C(=O)CO)O1
not listed: [16] | [17] | [18]
inactive: all other assays above

O=c1cc(-c2ccccc2)oc2ccc3ccccc3c12
inactive: [1] | [3] | [16] | [5] | [13] | [6] | [17]
active: [2] 9.69 µM | [12] 2.43 µM | Aromatase (Homo sapiens) 13.7 µM | [10] 24.5 µM

CC(CCC(=O)O)C(=O)O (configuration not stated)
not listed: [7] | [8] | [12] | [16] | [18]
inactive: all other assays above

O=C1c2ccccc2C(=O)C1c1nc2ccccc2c(Br)c1O
active: [14] 9.69 µM | [8] 1.54 µM
not listed: [13] | [18]
inactive: all other assays above

Cc1ccc(OC(=O)c2ccccc2O)cc1
not listed: [12] | [16] | [18]
inactive: all other assays above

CC(C)(c1ccccc1)c1ccccc1
not listed: [7] | [11] | [12] | [13] | [16] | [17] | [18]
inactive: all other assays above

CC(C)c1nc(CN(C)C(=O)N[C@H](C(=O)N[C@@H](Cc2ccccc2)C[C@H](O)[C@H](Cc2ccccc2)NC(=O)OCc2cncs2)C(C)C)cs1
inactive and 13.3 µM (active): [6]
active: [1] 15 µM | [2] 10.6 µM
inactive and 23.7 µM (active): [13]
not listed: [5] | [8] | [15] | [17]
inactive: all other assays above

COc1ccccc1NC(=O)c1cc2ccccc2cc1O
active: [2] 17.2 µM | Aromatase (Homo sapiens) 24.3 µM | [14] 3.06 µM | [7] 17.4 µM | [11] 50.9 µM
inactive: [1] | [3] | [16] | [15]

NC(=O)c1ccncc1
not listed: [12] | [16] | [18]
inactive: all other assays above

CC(C)C=O
not listed: [11] | [12] | [15] | [16] | [17] | [18]
inactive: all other assays above

CCC(OCCCOC)OC(C)=O (configuration not stated)
not listed: [7] | [12] | [15] | [16] | [17] | [18]
inactive: all other assays above

CC(=O)OCC[N+](C)(C)C
not listed: [7] | [12] | [16] | [18]
inactive: all other assays above

CC(C)(O)c1ccc(CNC(=O)c2cccnc2Oc2ccc3nonc3c2)cc1
not listed: [7] | [8] | [12] | [15] | [17]
inactive: all other assays above

N#[N+]c1ccc2c(S(=O)(=O)[O-])cccc2c1O
not listed: [6] | [12] | [13] | [17]
inactive: all other assays above

CC(=O)c1ccc([N+](=O)[O-])cc1
not listed: [12] | [16] | [18]
inactive: all other assays above

CCOC(=O)OC(C)OC(=O)[C@@H]1N2C(=O)[C@@H](NC(=O)[C@H](N)c3ccccc3)[C@H]2SC1(C)C (some centres not stated)
not listed: [7] | [12] | [16] | [17] | [18]
inactive: all other assays above

CC/C=C1/OC(=O)c2ccccc21
not listed: [12] | [16] | [17] | [18]
inactive: all other assays above

c1csc(SSc2cccs2)c1
not listed: [6] | [7] | [10] | [11] | [12] | [15] | [16] | [18]
inactive: all other assays above

CC(C)=CCC1C(=O)N(c2ccccc2)N(c2ccccc2)C1=O
active: [2] 21.1 µM | [17] 4.22 µM | [8] 1.88 µM
not listed: [11] | [12] | [15] | [18]
inactive: all other assays above

CCCCCCCCN
not listed: [12] | [16] | [18]
inactive: all other assays above

CC1CC(OC(=O)C(O)c2ccccc2)CC(C)(C)N1C (configuration not stated)
not listed: [7] | [12] | [15] | [16] | [17] | [18]
inactive: all other assays above

Cc1cccc(N(C)C(=S)Oc2ccc3c(c2)CCC3)c1
not listed: [5] | [6] | [8] | [11] | [17] | [18]
inactive: all other assays above

CCCCCCCCCCCCCCN(CCO)CCO
inactive: [3] | [5] | [14] | [6]
active: [1] 19.3 µM | [2] 17.2 µM | [4] 54.9 µM | Aromatase (Homo sapiens) 27.3 µM | [13] 43.3 µM | [7] 43.6 µM | [9] 61.1 µM | [10] 24.5 µM

CCCCCCNC(=O)n1cc(F)c(=O)[nH]c1=O
active: [1] 10.6 µM | [2] 2.66 µM
not listed: [8] | [12] | [15] | [16] | [17] | [18]
inactive: all other assays above

O=C(/C=C/c1ccccc1)OCCc1ccccc1
active: [12] 4.86 µM
not listed: [7] | [8] | [18]
inactive: all other assays above

O=c1cc(-c2ccccc2)oc2cc(O)cc(O)c12
active: [1] 54.5 µM | [2] 54.5 µM | [14] 12.2 µM
inactive: [3] | [4] | [5] | [7] | [9]

CC1=C(CC=O)C(C)(C)CCC1
not listed: [11] | [12] | [16] | [17] | [18]
inactive: all other assays above

NC1[C@H]2CN(c3nc4c(cc3F)c(=O)c(C(=O)O)cn4-c3ccc(F)cc3F)C[C@@H]12 (some centres not stated)
active: [1] 26.6 µM | [2] 9.44 µM | [18] 13.3 µM | Aromatase (Homo sapiens) 0.473 µM | [15] 23.9 µM | [8] 8.41 µM
not listed: [6] | [12] | [16] | [17]
inactive: all other assays above

O=C1NCCN1CCO
not listed: [12] | [13] | [14] | [16] | [18]
inactive: all other assays above

Source: PubChem BioAssay (Tox21)
